# Rows were chosen to be rich in hits. Some 2.9% of all compounds tested hit in one or more screens of this group.
# NR1D1 modulator = modulators of human Rev-erb alpha DNA binding; activity, % at 10 µM; actives 0.79% (n = 370,000); P20393; Rev-erbα–FITC-DNA binding, fluorescence polarization, 90 min;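 active = activity above about 14%, limit read from the data; passing the limit was not always enough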
# PG9 Ab binder = binds the HIV-1 gp120 antibody PG9; TR-FRET gp120-PG9 antibody binding; actives 0.43% (n = 360,000); inhibition, % at 6.7 µM; in the data active = inhibition above about 8.5%
# SKN-1 inh = C. elegans SKN-1 inhibition; inhibition, % at 21.8 µM; actives 0.49% (n = 360,000); C. elegans VP596 Pgst-4::GFP/RFP ratio, acrylamide-induced, 24 h;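 active = interference check ratio from 0.5 to 1.5 plus GFP to RFP signal ratio inhibition reaching or exceeding a fixed threshold, cut at about 30% in these data, passing the limit was not always enough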
# EP2 mod = EP2 receptor (human) modulation | P43116 | AID 940 | actives 0.83% (n = 260,000) | EP2-expressing cells, cAMP HTRF FRET, PGE2 co-stimulation | induction, % at 25 µM;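 active = compounds whose cAMP rise, as percent of the full-agonist control response, exceeds 60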;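 also: rat C6 glioma line stably carrying human EP2 under a CMV promoter; the protocol text gives 20 µM as final concentration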
# Target sequence (P43116 whole entry, looked up): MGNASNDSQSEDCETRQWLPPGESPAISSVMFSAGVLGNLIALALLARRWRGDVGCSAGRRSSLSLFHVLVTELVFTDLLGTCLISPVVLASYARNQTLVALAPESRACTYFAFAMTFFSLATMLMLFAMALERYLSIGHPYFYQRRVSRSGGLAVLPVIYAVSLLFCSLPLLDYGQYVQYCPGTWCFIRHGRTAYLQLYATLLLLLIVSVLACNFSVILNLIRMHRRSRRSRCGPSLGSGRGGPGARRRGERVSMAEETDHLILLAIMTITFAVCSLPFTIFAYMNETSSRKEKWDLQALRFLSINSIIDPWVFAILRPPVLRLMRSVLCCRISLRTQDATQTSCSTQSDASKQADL
# PGE2 EP2 inh = blocks the human prostaglandin E2 receptor EP2 | C6 glioma cells expressing human EP2, cAMP TR-FRET; cells stimulated with saturating PGE2 | P43116 | actives 0.52% (n = 260,000) | AID 1422 | inhibition, % at 25 µM;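 active = percent inhibition above 40 after rounding to a whole number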;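 also: rat C6 glioma host cells with rolipram phosphodiesterase inhibitor present; the protocol text gives 20 µM as final concentration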
# RAM network inh = yeast RAM network inhibition | actives 1.8% (n = 190,000) | S. cerevisiae dse1pr::URA3 reporter, 5-FOA growth OD615, 2 d; analog-sensitive cbk1-as2 kinase mutant strain | inhibition, % at 50 µM;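 active = inhibition above a set limit, 3 SD over mean compound inhibition, cut at about 8.4% in these data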;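 also: inhibition rescues growth on 5-FOA so higher OD means more RAM inhibition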
# PG9 binder conf = PG9 antibody binding, confirmed; shares compounds with PG9 Ab binder; TR-FRET PG9 antibody binding, biochemical; inhibition, % at 6.7 µM; actives 90% (n = 1,500); AID 651571; in the data active = inhibition above about 9%
# PGV04 counter = PGV04 control antibody binding, counter-screen; actives 95% (n = 1,500); shares compounds with PG9 Ab binder; TR-FRET PGV04 antibody-gp120 binding, biochemical; inhibition, % at 6.7 µM; in the data active = inhibition above about 9.5%
# Hits are given with their value; . = inactive; / = not tested or not shown.
SMILES,NR1D1 modulator,PG9 Ab binder,SKN-1 inh,EP2 mod,PGE2 EP2 inh,RAM network inh,PG9 binder conf,PGV04 counter
Cn1c(C(=O)N2CCN(c3nc4ccccc4s3)CC2)cc2sccc21,.,13.8,.,.,.,.,20.2,30.6
O=C(NC1CCSc2ccccc21)c1ccc(C(F)(F)F)cc1 (stereo not drawn),.,11,.,/,/,/,11,18
COc1ccc2c(c1)C=C(CN1CCc3nc(N4CCCC4)[nH]c(=O)c3C1)CO2,/,/,/,.,.,/,/,/
Cc1c(C(=O)O)oc2ccc(S(=O)(=O)N3CCCC3)cc12,.,.,.,/,/,/,/,/
CN(C)N1C(=O)/C(=C/c2ccco2)SC1=Nc1ccccc1,.,.,.,/,/,/,/,/
NC(=NC(=O)c1ccc(OCC(F)(F)F)nc1)c1ccc(Cl)cc1,.,.,.,.,.,/,/,/
Cc1ccc(S(=O)(=O)Nc2nc3ccccc3nc2Nc2cccc(S(=O)(=O)N3CCCC3)c2)cc1,.,9.8,.,.,.,.,12.1,13.6
CSc1nnc(Cc2sc(-c3ccccc3)nc2-c2ccccc2)o1,.,.,.,.,.,.,/,/
Cc1cccc2cc(C#N)c(SCC(=O)NNC(=O)Cc3ccccc3)nc12,.,17,.,.,.,.,35,28
N#Cc1c(-c2ccccc2)nc(SCc2cccc(Cl)c2)[nH]c1=O,.,8.7,.,/,/,/,14,21
Cc1cccc(OCCCC(=O)Nc2nnc(C3CCCO3)s2)c1C (stereo not drawn),.,.,.,/,/,/,/,/
Cc1cc(N2C(=O)C(O)=C(C(=O)c3ccc(C)o3)C2c2cccs2)no1 (stereo not drawn),.,9.6,.,.,56,.,17,25
Cc1nc(NS(=O)(=O)c2ccccc2)sc1NC(=O)NC1C=NN=C1,/,/,/,.,.,/,/,/
O=C1CCCc2nc(N3CCc4ccccc43)ncc21,.,.,.,.,.,.,/,/
COc1cccc(NC(=O)CSc2nc3ccc(OC)cc3cc2C#N)c1,/,/,/,.,.,/,/,/
CS(=O)(=O)c1ccc2nc(NC(=O)Nc3ccccc3F)sc2c1,.,33,.,/,/,/,27,46
COC(=O)c1ccccc1NC(=O)c1cccc(NC(=O)CSCc2ccccc2)c1C,.,33,.,.,.,.,28,43
Cc1ccc(C2C(C(=O)c3cc4ccccc4o3)=C(O)C(=O)N2c2cc(C)on2)cc1 (stereo not drawn),.,18,.,/,/,/,29,38
CCOC(=O)C1CCN(S(=O)(=O)c2ccc(-c3nc4ccccc4s3)s2)CC1,.,.,/,.,.,8.4,/,/
COc1ccc2[nH]c3c(N4CCc5ccccc5C4)ncnc3c2c1,.,.,.,.,.,/,/,/
O=C(NCCC1CCCCN1S(=O)(=O)c1ccc(F)cc1)C(=O)Nc1ccccc1F (stereo not drawn),.,10,.,/,/,/,.,.
Cc1ccc(C(=O)NCCNc2nc3cc(C)c(C)cc3cc2C)cc1,.,8.9,.,.,.,.,18,22
CCn1cc(Cl)c(C(=O)N2N=C3/C(=C/c4cccs4)CCCC3C2c2cccs2)n1 (stereo not drawn),.,.,.,.,.,10,/,/
O=S(=O)(Nc1cccnc1)c1ccc(Br)c2ccccc12,.,15,.,/,/,/,24,30
Cn1nc(CCC(=O)NC2(c3ccc4c(c3)OCO4)CCCC2)c2ccccc2c1=O,/,/,/,.,.,/,/,/
COc1ccc(OC)c(NC(=O)CSc2nc3c(c(=O)n(C)c(=O)n3C)n2Cc2ccccc2)c1,/,/,/,.,.,/,/,/
COc1cc(-c2nnc(-c3cccs3)o2)ccc1OCc1ccccc1,/,/,/,.,.,/,/,/
O=C1C=CC(=O)N1c1ccc(O)cc1,.,.,.,.,.,/,/,/
CC(=O)c1ccc(NC(=O)CSc2nc(N)c3cc4c(nc3n2)CCCC4)cc1,.,22,.,.,.,.,14,26
